Only some compounds are listed: those with a hit (about 3.9% of all), similar ones and a draw of the others.
VHR inh abs: blocks human VHR1 dual specificity phosphatase; P51452; recombinant VHR phosphatase, pNPP absorbance; inhibition, % at 13.3 µM; actives 0.52% (n = 290,000); AID 1654; in the data active = inhibition above about 50%
Anthrax LF prot: blocks Bacillus anthracis lethal factor protease | AID 588501 | multiplex microsphere protease cleavage assay, LF | actives 0.12% (n = 360,000) | inhibition, % at 10 µM
Target sequence (P15917 whole entry, looked up): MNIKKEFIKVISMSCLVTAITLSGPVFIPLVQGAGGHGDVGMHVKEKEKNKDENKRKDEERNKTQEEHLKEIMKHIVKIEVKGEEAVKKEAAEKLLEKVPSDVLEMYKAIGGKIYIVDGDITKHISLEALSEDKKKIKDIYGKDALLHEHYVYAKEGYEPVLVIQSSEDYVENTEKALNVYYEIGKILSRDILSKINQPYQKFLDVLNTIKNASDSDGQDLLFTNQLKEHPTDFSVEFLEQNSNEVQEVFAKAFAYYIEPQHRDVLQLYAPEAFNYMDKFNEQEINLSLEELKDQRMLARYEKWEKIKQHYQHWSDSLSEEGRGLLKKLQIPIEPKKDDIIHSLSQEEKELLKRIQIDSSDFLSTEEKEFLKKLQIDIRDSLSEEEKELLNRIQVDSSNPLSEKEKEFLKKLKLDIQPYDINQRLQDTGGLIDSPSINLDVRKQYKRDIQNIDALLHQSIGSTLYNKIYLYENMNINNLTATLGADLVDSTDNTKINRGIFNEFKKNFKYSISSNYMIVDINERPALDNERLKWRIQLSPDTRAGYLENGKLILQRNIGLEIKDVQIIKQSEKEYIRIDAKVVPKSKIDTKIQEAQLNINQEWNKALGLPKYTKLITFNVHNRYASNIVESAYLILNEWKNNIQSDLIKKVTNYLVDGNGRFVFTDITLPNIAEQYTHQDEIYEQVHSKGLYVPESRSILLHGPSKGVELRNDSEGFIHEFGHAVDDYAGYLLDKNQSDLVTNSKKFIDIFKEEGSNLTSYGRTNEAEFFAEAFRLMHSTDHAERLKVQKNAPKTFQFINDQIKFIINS
BoNT A protease: inhibitors of Botulinum neurotoxin A light chain protease | multiplex microsphere protease substrate cleavage, flow cytometry | inhibition, % at 10 µM | actives 0.17% (n = 360,000) | AID 588499
Autofluor counter: flagged as autofluorescent in microsphere protease counterscreen | compound autofluorescence counterscreen, microsphere flow cytometry; hits give high values | fluorescence intensity (no concentration beside the values) | actives 3.1% (n = 360,000) | AID 624483; in the data active = fluorescence intensity above about 16000; inconclusive = no clear call, values can overlap the other calls
BoNT-F LC inh: blocks Botulinum neurotoxin F light chain protease; Multiplex microsphere protease cleavage assay, flow cytometry; inhibition, % at 10 µM; actives 0.22% (n = 360,000); AID 588497; in the data active = inhibition above about 35%, passing the limit was not always enough; inconclusive = no clear call, values can overlap the other calls
3CLpro inhibitor: SARS-CoV 3CLpro protease inhibition. P0C6X7. recombinant SARS-CoV 3CLpro, quenched FRET peptide cleavage. inhibition, % at 6 µM. actives 0.14% (n = 290,000). AID 1706; in the data active = inhibition above about 12%
Of the large screens only hits and unclear results are named; the others gave an inactive call. Rule as the data show it, unless noted: active = inhibition above about 30%; inconclusive = no clear call, values can overlap the other calls; inactive = below that.

COc1cc(NS(=O)(=O)c2ccc(NC(=O)c3ccc(C)o3)cc2)nc(OC)n1	BoNT A protease inconclusive, Autofluor counter 16150
CC(C)CCNC(=O)C1CCC(=O)N1C(C)C (stereo not given)	none
CC(=O)Nc1ccc(Cl)c(C(N)=O)c1	Autofluor counter 19829
C=CCn1c(=S)sc2c(=O)[nH]cnc21	Anthrax LF prot 53, BoNT-F LC inh inconclusive
OCCN(Cc1ccccc1)c1ncnc2sccc12	VHR inh abs 51.1
CCOC(=O)c1ccc(NC(=O)CSCCC(=O)O)cc1	none
Cc1cc(NC(=O)CSCC(=O)Nc2nc3ccc(F)cc3s2)no1	none (no result: VHR inh abs, 3CLpro inhibitor)
COc1cccc(C(=O)Nc2ccc3c(c2)C(=O)N(CCC(=O)O)C3=O)c1	BoNT A protease inconclusive, Autofluor counter 20871
COC(=O)CSc1nc2ccccc2n1CC(=O)N(C(C)C)C(C)C	VHR inh abs 52
COc1ccc(CC(=O)Nc2c3c(nn2-c2cccc(C)c2C)CS(=O)(=O)C3)cc1	Autofluor counter 22126
Cc1cc(C(N)=O)c2ccccc2n1	none
COC(=O)c1[nH]c2cccc(OC)c2c1NC(=O)CN(C)CC1OCCO1	Autofluor counter 16319
COC(=O)c1ccccc1NS(=O)(=O)c1ccc(Cl)nc1	none
C/C(CC(=O)Nc1ccccn1)=N\NC(=O)Cc1cccc2ccccc12	BoNT A protease inconclusive, Autofluor counter 23733
O=C(CCc1ccccc1)NC(=S)Nc1cc(C(F)(F)F)ccc1N1CCOCC1	Autofluor counter 19113
Cc1ccc(NC(=O)ON=C2CCCC2)cc1	none
CN1CCN(CCCNC(=O)c2ccc(NC(=O)C3=CSCCO3)cc2)CC1	none
COc1ccc(N2C(=O)C3C4C=CC(C4)C3C2=O)c(OC)c1 (stereo not given)	Autofluor counter 22210
CC(C)NC(=O)c1ccc2c(c1)N(CC(=O)N1CCOCC1)C(=O)C(C)(C)O2	Autofluor counter 22372
COc1cccc(CN(C(=O)/C=C/c2ccc(Cl)cc2)C2CCS(=O)(=O)C2)c1 (stereo not given)	VHR inh abs 50.6
Cc1noc(C)c1CSCC(=O)N1CCN(c2ccc(F)cc2)CC1	Autofluor counter 16984
Cc1[nH]n(-c2ccc([N+](=O)[O-])cc2)c(=O)c1C=NCCN1CCN(C(=O)c2ccc(F)cc2)CC1	BoNT A protease inconclusive, Autofluor counter 20052
COc1ccc(C(=O)C2CCCN(Cc3c(O)cccc3OC)C2)cc1OC (stereo not given)	BoNT-F LC inh 37
COc1cc(OC)c(NS(=O)(=O)c2cc(Br)cnc2N)cc1Cl	none
COc1ccc(Br)cc1S(=O)(=O)NCCN1CCOCC1	VHR inh abs 57
COc1ccc(CNC(=O)COC(=O)CO/N=C(\C)c2ccc3c(c2)OCO3)cc1	Autofluor counter inconclusive (no result: VHR inh abs, 3CLpro inhibitor)
Cc1ncoc1C(=O)Nc1ccc2c(c1)OCCO2	Autofluor counter 18125
O=C(Nc1ccc(-n2cnnn2)cc1)C1CCCN1C(=O)NC1CCCCC1 (stereo not given)	none
CCOC(=O)Cn1c(=O)sc2ccccc21	Autofluor counter 23284
Cn1cc(-c2nnnn2-c2cccc(C(F)(F)F)c2)c(C(F)(F)F)n1	Autofluor counter 24492
COCCNC(=S)N1CCN(Cc2cccc(OC)c2)CC1	none
CCOC(=O)c1c(C)nc2c(c1-c1cc(OC)c(OC)c(OC)c1)C(=O)c1ccccc1-2	BoNT A protease inconclusive, Autofluor counter 19026
CCC(=NCc1ccco1)c1c(O)n(C2CCCCC2)c(=O)[nH]c1=O	none
O=C(NCc1cccc(Cl)c1)C1Cc2c(-c3ccccc3)ccnc2O1 (stereo not given)	none (no result: VHR inh abs, 3CLpro inhibitor)
O=C(O)c1cc(C(=O)O)c(-c2ccccc2)c(C(=O)O)c1	Autofluor counter 22323
C=CCn1c(N)c(C(=O)N2CCN(C)CC2)sc1=S	Autofluor counter 22789
CC(C)SCCCCOc1ccc2ccccc2c1	Autofluor counter 21736
O=S(=O)(c1ccc(N2CCCC2)cc1)C(F)(F)F	Autofluor counter 16476
COc1cc(/C=C/C(=O)O)cc(S(=O)(=O)NC2CC2)c1OC	none
CC(O)(c1ccc(F)c(F)c1)c1nc(-c2ccc(S(C)(=O)=O)cc2)cs1 (stereo not given)	none (no result: VHR inh abs, 3CLpro inhibitor)
O=C(COC(=O)c1ccccc1C(=O)c1ccc(Cl)c([N+](=O)[O-])c1)NC1CCCCCC1	Autofluor counter 23481
O=C(CCCc1nc(-c2ccc(Cl)cc2)no1)N1CCOCC1	none
CC1(C(=O)O)CCCN1C(=O)c1cccc(OC(F)(F)F)c1 (stereo not given)	none (no result: VHR inh abs, 3CLpro inhibitor)

High-throughput results deposited in PubChem by several laboratories.
